In PubChem BioAssay (NCI):
Several values for one entry are separate records, joined by “and”; a condition that tells them apart may be missing. Equal entries are not always repeated. Compounds without any hit were thinned out: in the full panel of roughly 83,000, 20% have a hit.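 Single-dose data. Exposure time 48 hours. Values below 10 considered active.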 A number with no mark means an inactive call. Activity calls are given as the source filed them.

The molecules below were run on T-47D breast (assay: NCI-60 one-dose screen, 48 h (100 = growth as untreated, 0 = no growth, -100 = all killed)). Conditions: 10 µM.
For `CC/C(=C(\c1ccc(O)cc1)c1ccc(OCCN(C)C(=O)COCCNC(=O)Cc2ccc3c(c2)CN([C@@H]2CCC(=O)NC2=O)C3=O)cc1)c1ccccc1`, the growth was 7.16% (active). Work on `CC/C(=C(\c1ccc(O)cc1)c1ccc(OCCN(C)C(=O)CCOCCNC(=O)c2ccc3c(c2)CN([C@@H]2CCC(=O)NC2=O)C3=O)cc1)c1ccccc1` yielded a growth of 50.4%. In the case of `CC/C(=C(/c1ccc(O)cc1)c1ccc(OCCN(C)C(=O)CCOCCNC(=O)Cc2ccc3c(c2)CN([C@@H]2CCC(=O)NC2=O)C3=O)cc1)c1ccccc1`, the growth was 25%. `CC/C(=C(/c1ccc(O)cc1)c1ccc(OCCN(C)C(=O)COCCOCCNC(=O)c2ccc3c(c2)CN([C@@H]2CCC(=O)NC2=O)C3=O)cc1)c1ccccc1` gave a growth of 33.4%. `CC/C(=C(\c1ccc(O)cc1)c1ccc(OCCNC)cc1)c1ccccc1` showed a growth of 44.8%. `CC/C(=C(/c1ccc(O)cc1)c1ccc(OCCN(C)C(=O)COCCOCCNC(=O)Cc2ccc3c(c2)CN([C@@H]2CCC(=O)NC2=O)C3=O)cc1)c1ccccc1` was tested, and the growth was 6.14% (active).

Same assay, conditions: 10 µM unless noted
For `N#CC1=C(c2cccs2)Nc2c(c(-c3ccccc3)nn2-c2ccccc2)C12C(=O)Nc1ccccc12` (stereo unspecified), the growth was 17.3%. Molecule `O=C1CC(c2ccc(I)cc2)OC2C=Cc3ccccc3C12` (stereo unspecified) has a growth of 87.8%. For `COc1ccc([C@H]2C(C(=O)c3ccc(Cl)cc3)C3(N[C@@H]2c2ccccc2)C(=O)Nc2ccccc23)cc1` (stereo partly specified), the growth was 16.8%. For `COc1ccc2c(c1)N=c1c-2cc2c(O)[nH]c(=S)n2c1=O`, the growth was 46.4%. With `Cc1cc(N=C(N)c2ccccc2)ccc1OCCCCCCCCn1ccnc1` the growth was 26.4%. `CS(=O)(=O)Nc1cc(-c2ccc3ncnc(N4CCc5cc(F)c(Cl)cc54)c3c2)cnc1Cl` was tested, and the growth was -9.78% (active). `COc1cc(NC(=O)C(C)C)ccc1C(=O)NC(=S)Nc1ccc(S(N)(=O)=O)cc1` was tested, and the growth was 99.5%. `CC1=C(C(=O)OC(C)C)C(c2ccc(O)cc2)NC(=O)N1` (stereo unspecified) gave a growth of 101%. With `COc1cccc(/C=C/c2nc3ccccc3c(=O)n2CC(=O)Nc2ccccc2)c1` the growth was 36.7%. For `COC(=O)c1c(C(=O)OC)c2ccc3c4ccccc4ccc3n2c1C(=O)OC`, the growth was 93.7%. For `CCCCCCCCc1cccc(CC(=O)Nc2ccc(C)cc2C(=O)O)c1`, the growth was 65.6% [25 µM]. `O=C(c1cc2cc(OCCCN3CCC3)ccc2[nH]1)N1C[C@@H](CCl)c2c1cc(OCc1ccccc1)c1ccccc21` was tested, and the growth was -11.6% (active). In the case of `CC(C)(C)OC(=O)N1CCC2(CC1)Oc1ccccc1[C@H]1CC(c3ccc(Br)cc3)=NN12`, the growth was 37.1%. `COc1ccc(NC2=C(I)C(=O)C(C)=C(C)C2=O)cc1` was tested, and the growth was -21.1% (active). With `CC[C@]12C=CCN3CC[C@@]4(c5ccc(OC)cc5N(C)[C@H]4[C@@](O)(C(=O)OC)[C@@H]1OC(=O)CCCC[P+](c1ccc(F)cc1)(c1ccc(F)cc1)c1ccc(F)cc1)[C@@H]32` the growth was 12.8%. `FC(F)(F)c1cc2c(Cl)ncnc2n1CCN1CCCCC1` was tested, and the growth was 70.5%. With `O=C(CSc1nnc(-c2ccc(-c3nc4ccc(Cl)cc4[nH]3)cc2)o1)Nc1ccccc1` the growth was 93.3%. For `Cc1cccc(NCC(=O)N2CCN(c3ncnc4c3cnn4-c3ccccc3)CC2)c1`, the growth was 33.6%. With `CS(=O)(=O)c1ccc(-n2nc(C(=O)NCc3ccccc3)cc2-c2ccc(Cl)cc2)cc1` the growth was 66.6%. For `CS(=O)(=O)Nc1cccc(-n2c(COc3ccc(OC(F)(F)F)cc3)nc3ccccc32)c1`, the growth was 62.2% and 85%. In the case of `O=C(CSc1nc2sc3c(c2c(=O)n1-c1ccc(Cl)cc1)CCCC3)NNC(=O)c1ccc(Br)cc1`, the growth was 58.5%. In the case of `O=C(c1ccc(Cl)cc1)C1[C@H](c2ccccc2Cl)[C@@H](c2ccccc2)NC12C(=O)Nc1ccccc12` (stereo partly specified), the growth was -6.74% (active). With `O=C1NC(=NC23CC4CC(CC(C4)C2)C3)N/C1=C\c1ccc2ncccc2c1` the growth was 22.5%. Molecule `N#CC1=C(c2ccco2)Nc2c(c(-c3ccccc3)nn2-c2ccccc2)C12C(=O)Nc1ccc(Cl)cc12` (stereo unspecified) has a growth of 26.6%. For `O=C(c1ccc(O)cc1)C1[C@H](c2ccccc2Br)[C@@H](c2ccccc2)NC12C(=O)Nc1ccccc12` (stereo partly specified), the growth was 51.1%.
